The source of these data is PubChem BioAssay (Tox21).

Test [1] in a line: qHTS assay to identify small molecule agonists of the constitutive androstane receptor (CAR) signaling pathway - cell viability counter screen (AID 1224836). Further: nearly all actives have a fitted effect of over 45% in size. Further: potency means the concentration at half of the fitted maximal effect. The gist of the method:
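Cells were seeded and incubated 4 hrs. Compounds were added across 15 concentrations together with PK11195 at 0.75 uM final. Plates were incubated 23 hrs at 37 C. CellTiter-Fluor was added and fluorescence measured.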

The nature of test [2]: qHTS assay to identify small molecule antagonists of the constitutive androstane receptor (CAR) signaling pathway - cell viability counter screen (AID 1224837). Further: nearly all actives have a fitted effect of over 45% in size. The gist of the method:
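HepG2 cells stably carrying hCAR and CYP2B6-2.2kb reporter, stimulated with 50 nM CITCO and compounds at 15 concentrations for 23 h at 37 C. Viability measured by CellTiter-Fluor fluorescence.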

A short description of test [3]: qHTS assay to identify small molecule antagonists of the estrogen related receptor signaling pathway with the pleiotropic PPARgamma coactivator (PGC) from Tox21 10K library - cell viability counter screen (AID 1224840; active means well fitted cell-killing curve with a large enough effect in the repeat runs, not every such curve was filed as active; further: nearly all actives have a fitted effect of over 40% in size; further: potency means the concentration at half of the fitted maximal effect). The method, boiled down: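 PGC/ERR cells (2,000/well) plated 6 h, then compound-treated for 17.5 h at 37 C. Viability measured by CellTiter-Fluor fluorescence after 30 min at 37 C, multiplexed with the pathway assay.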

Test [4] has as its target Thyrotropin receptor (Homo sapiens) (UniProt P16473). The test is described as follows: qHTS assay to identify small molecule agonists of the thyroid stimulating hormone receptor (TSHR) signaling pathway (AID 1224843; calls by dose curve; further: nearly all actives have a fitted effect of over 45% in size; further: potency means the concentration at half of the fitted maximal effect). The gist of the method:
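Screening of the Tox21 10K collection used HEK293 cells engineered with TSHR at 800 cells per well. After a 30-min room-temperature compound exposure, HTRF cAMP reagents were added and fluorescence recorded 1 h later.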

Test [5] can be described thus: qHTS assay to identify small molecule agonists of the hypoxia (HIF-1) signaling pathway - cell viability counter screen (AID 1224844; calls by dose curve; further: nearly all actives have a fitted effect of over 50% in size; further: potency means the concentration at half of the fitted maximal effect). The method, boiled down: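 HRE-bla ME-180 cells, 2,000/well in 0.5% dialyzed FBS medium, treated 17 h at 37C with compounds. Viability read in the same wells as the bla reporter, by CellTiter-Glo luminescence after 30 min at room temperature.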

The nature of test [6]: qHTS assay to identify small molecule agonists of H2AX (AID 1224845; active means well fitted activation curve with a large enough effect in the signal ratio in the repeat runs, not every such curve was filed as active; the % refers to the signal ratio; further: potency means the concentration at half of the fitted maximal effect). The method, boiled down:
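Phospho-H2AX Ser139 measured by HTRF (ex 320 nm; em 665 and 620 nm) after 24 hr antibody incubation. Compounds, 15 concentrations, 0.76% DMSO, were applied to CHO-K1 cells for 3hr at 37C before lysis.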

The nature of test [7]: qHTS assay to identify small molecule agonists of H2AX - cell viability counter screen (AID 1224847; calls by dose curve; further: nearly all actives have a fitted effect of over 30% in size; further: potency means the concentration at half of the fitted maximal effect). The method, boiled down:
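Cytotoxicity counter screen in wild-type CHO-K1 cells: a 3 hr compound treatment at 37C across 15 concentrations, followed by CellTiter-Glo luminescence to gauge viable cells.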

A short description of test [8]: qHTS RealTime-Glo MT Cell Viability Assay in HepG2 cells - 24 hour (AID 1224867). Further: nearly all actives have a fitted effect of over 50% in size. Further: potency means the concentration at half of the fitted maximal effect. The gist of the method:
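HepG2 suspension premixed with RealTime-Glo reagents is plated at 600 cells per well and left 5 h at 37 C/5% CO2. Compounds in DMSO then go in, and bioluminescence reflecting viable cell number is recorded over 40 h.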

A short description of test [9]: qHTS RealTime-Glo MT Cell Viability Assay in HEK293 cells - 32 hour (AID 1224868). Further: nearly all actives have a fitted effect of over 50% in size. Further: potency means the concentration at half of the fitted maximal effect. The gist of the method:
(§1)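 Reads taken at 0, 8, 16, 24, 32 and 40 h from the same wells. HEK293 cells (600/well) carried RealTime-Glo reagents from seeding, with compound added after a 5 h settle at 37 C.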

The nature of test [10]: A CellTox Green Cytotoxicity Assay to monitor cytotoxicity in HEK293 cells - 0 hour (AID 1224869). Further: nearly all actives have a fitted effect of over 50% in size. The gist of the method:
(§2)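 HEK293 cells, 600/well, were preincubated 5 hours and then exposed to compounds at 37 C for up to 40 hours. A cell-impermeant cyanine dye staining dead-cell DNA was read by fluorescence at 0, 8, 16, 24, 32 and 40 h time points.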

Test [11] can be described thus: qHTS RealTime-Glo MT Cell Viability Assay in HepG2 cells - 40 hour (AID 1224870). Further: nearly all actives have a fitted effect of over 50% in size. The method, boiled down:
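Real-time viability: cells seeded at 600 per well together with NanoLuc and cell-permeant prosubstrate, compounds added after 5 h incubation. Luminescence tracked at 0, 8, 16, 24, 32 and 40 h of exposure.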

A short description of test [12]: A CellTox Green Cytotoxicity Assay to monitor cytotoxicity in HEK293 cells - 40 hour (AID 1224871). Further: nearly all actives have a fitted effect of over 45% in size. Further: potency means the concentration at half of the fitted maximal effect. The method, boiled down:
as §2

Test [13] in a line: qHTS RealTime-Glo MT Cell Viability Assay in HEK293 cells - 16 hour (AID 1224872). Further: nearly all actives have a fitted effect of over 50% in size. Further: potency means the concentration at half of the fitted maximal effect. The gist of the method:
as §1

Test [14] has as its target Nuclear receptor subfamily 1 group I member 3 (Homo sapiens) (UniProt Q14994). The test is described as follows: qHTS assay to identify small molecule antagonists of the constitutive androstane receptor (CAR) signaling pathway (AID 1224838). Further: nearly all actives have a fitted effect of over 40% in size. Further: potency means the concentration at half of the fitted maximal effect. The method, boiled down: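 HepG2 cells stably carrying hCAR and a CYP2B6-2.2kb luciferase reporter, seeded 4 hrs before compound (15 concentrations). Stimulated with 50 nM CITCO for 24 hr at 37 C. ONE-Glo luminescence read after 30 min at room temperature.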

Test [15] shares this target. As to the kind of experiment: qHTS assay to identify small molecule agonists of the constitutive androstane receptor (CAR) signaling pathway (AID 1224839). Further: nearly all actives have a fitted effect of over 15% in size. Further: potency means the concentration at half of the fitted maximal effect. The method, boiled down:
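Cells were plated and incubated 4 hrs, then dosed with compounds at 15 concentrations. PK11195 was added to 0.75 uM final. After 24 hrs at 37 C, luciferase luminescence was measured.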

Test [16] is described as follows: qHTS assay to identify small molecule antagonists of the estrogen related receptor signaling pathway with the pleiotropic PPARgamma coactivator (PGC) from Tox21 10K library (AID 1224841; call rule not given here; further: potency means the concentration at half of the fitted maximal effect). The method, boiled down:
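PGC/ERR cell line, 2,000 cells/well, pre-incubated 6 hours at 37 C, then exposed to compounds for 18 hours at 37 C; luciferase read with One-Glo luminescence after 30 min at room temperature.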

Test [17] in a line: qHTS assay to identify small molecule agonists of the estrogen related receptor signaling pathway with the pleiotropic PPARgamma coactivator (PGC) from Tox21 10K library (AID 1224842). Further: nearly all actives have a fitted effect of over 15% in size. The gist of the method: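 Luminescence from One-Glo (30 min, room temperature) measured after PGC/ERR cells had 18 h at 37 C with pinned compound (23 nL in DMSO). Cells had been seeded at 2,000 per well and pre-incubated 6 h.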

Test [18] in a line: qHTS assay to identify small molecule agonists of the estrogen related receptor (ERR) signaling pathway from Tox21 library (AID 1224849; calls by dose curve; further: nearly all actives have a fitted effect of over 15% in size). As to conditions: ERR reporter cell line, ONE-Glo luciferase, 18 h. The gist of the method:
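ERR reporter cells (NTP line) pre-incubated 6 hours at 37 C, then exposed to compounds for 18 hours at 37 C. ONE-Glo luciferase luminescence was read after 30 minutes at room temperature.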

The nature of test [19]: qHTS assay to identify small molecule antagonists of the estrogen related receptor (ERR) signaling pathway from Tox21 library (AID 1224848). Further: nearly all actives have a fitted effect of over 50% in size. Further: potency means the concentration at half of the fitted maximal effect. The method, boiled down: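 Antagonist-mode screen of the Tox21 10K library in an NTP-provided ERR reporter cell line; 18 h compound exposure at 37 C, luminescence measured with ONE-Glo.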
Test [20] in a line: qHTS assay to identify small molecule agonists of the hypoxia (HIF-1) signaling pathway (AID 1224846; active means well fitted activation curve with a large enough effect in the signal ratio in the repeat runs, not every such curve was filed as active; the % refers to the signal ratio). The gist of the method: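 HRE-bla ME-180 beta-lactamase reporter cells in medium with 0.5% dialyzed FBS, pre-incubated 5 h then exposed to compounds 17 h at 37C, 5% CO2; reporter induction read with CCF4-AM FRET substrate.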

Several values for one entry are separate records, joined by “and”; a condition that tells them apart may be missing. Identical values can stand only once. Records with an inconclusive call do not appear. The source holds several records for some structures; these can differ, active in one and inactive in another. Activity calls are given as the source filed them. Unless noted, the call rests on the fitted dose curve; in most records, active means well fitted curve in the direction sought with a large enough effect in the repeat runs; inconclusive means weak or mixed curves; inactive means no such curve, though single readings can be large; an effect the other way counts as inactive or inconclusive.
On the % scale 0 is the no-effect control and ±100 the full control effect.

Thyrotropin receptor (Homo sapiens), sequence (P16473 whole entry, looked up): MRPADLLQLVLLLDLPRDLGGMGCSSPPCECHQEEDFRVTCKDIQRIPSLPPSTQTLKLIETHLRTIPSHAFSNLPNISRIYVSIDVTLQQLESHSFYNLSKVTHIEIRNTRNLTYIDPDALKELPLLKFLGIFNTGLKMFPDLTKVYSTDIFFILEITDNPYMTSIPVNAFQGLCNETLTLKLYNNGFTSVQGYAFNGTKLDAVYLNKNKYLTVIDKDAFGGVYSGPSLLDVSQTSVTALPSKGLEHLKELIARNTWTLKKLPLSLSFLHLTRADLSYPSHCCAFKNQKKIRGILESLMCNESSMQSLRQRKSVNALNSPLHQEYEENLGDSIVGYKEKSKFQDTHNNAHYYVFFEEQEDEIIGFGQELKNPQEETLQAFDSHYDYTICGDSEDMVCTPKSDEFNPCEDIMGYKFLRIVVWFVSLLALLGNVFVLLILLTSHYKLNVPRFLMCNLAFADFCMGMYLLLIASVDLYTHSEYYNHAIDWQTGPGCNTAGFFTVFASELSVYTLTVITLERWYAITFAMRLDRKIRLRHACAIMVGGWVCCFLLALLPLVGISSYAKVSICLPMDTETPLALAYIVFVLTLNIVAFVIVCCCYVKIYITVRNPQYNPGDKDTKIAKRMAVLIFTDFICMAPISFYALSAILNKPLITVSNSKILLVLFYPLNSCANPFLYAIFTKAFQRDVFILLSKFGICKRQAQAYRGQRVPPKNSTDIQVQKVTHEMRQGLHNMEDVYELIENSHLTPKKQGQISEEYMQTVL
Nuclear receptor subfamily 1 group I member 3 (Homo sapiens), sequence (Q14994 whole entry, looked up): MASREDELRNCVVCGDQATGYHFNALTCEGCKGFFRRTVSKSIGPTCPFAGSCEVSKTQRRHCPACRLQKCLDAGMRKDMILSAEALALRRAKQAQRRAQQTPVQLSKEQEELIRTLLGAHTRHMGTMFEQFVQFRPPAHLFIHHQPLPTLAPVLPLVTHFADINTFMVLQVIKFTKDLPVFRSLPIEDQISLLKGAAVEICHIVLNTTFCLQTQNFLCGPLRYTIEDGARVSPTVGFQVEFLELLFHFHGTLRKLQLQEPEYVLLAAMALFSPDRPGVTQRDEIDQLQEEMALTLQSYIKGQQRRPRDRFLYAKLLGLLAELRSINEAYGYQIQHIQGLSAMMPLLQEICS

For the molecule `NCCCCCC(=O)O`, the Potency entry in [1], in test [2], in test [3], in test [4], in test [5] and in test [6] was “inactive” in each case. In addition, the Potency result in test [7], in test [8], in test [9], in test [10], in [11] and in [12] was “inactive” throughout. Besides, the Potency entry in [13] is “inactive”.
On to `CC(C)C(=O)c1c(C(C)C)nn2ccccc12`, for which the Potency result in test [2], in [14], in [3], in [16], in test [17] and in [5] was “inactive” each time. Also, the Potency result in test [6], in [7], in [8], in test [9], in test [10] and in test [12] was “inactive” each time. The Potency entry in test [13] is “inactive”. The Potency in test [15] was 23.7 µM (active). Besides, in [18] (at 42.5 µM (top of the series)), the activity change, positive = activation is -9.6% (inactive).
For `NC(N)=NC(=O)Cc1c(Cl)cccc1Cl`, the Potency result in test [2], in [14], in test [15], in test [3], in test [16] and in [17] was “inactive” each time. Moreover, the Potency entry in [4], in test [5], in [6], in [7], in test [8] and in test [9] was “inactive” in each case. Further, the Potency entry in test [10], in test [11], in test [12] and in test [13] was “inactive” throughout. The activity change, positive = activation in [18] (at 42.5 µM (top of the series)) was -1.99% (inactive).
In the case of `CC(=O)N[C@@H](CS)C(=O)O`, the Potency result in test [2], in test [14], in test [15], in [3], in [4] and in test [5] was “inactive” throughout. Moreover, the Potency entry in [6], in test [7], in test [8], in test [9], in [10] and in test [12] was “inactive” each time. The Potency entry in test [13] was “inactive”.
Take `Cc1cc(Cc2cc(C)cc(C(C)(C)C)c2O)c(O)c(C(C)(C)C)c1`: the Potency was 61.4 µM (active) in test [1]; 19.4 µM (active) and 43.3 µM (active) in [14]; 48.8 µM (active) and 43.3 µM (active) in test [3]; 48.8 µM (active) and 30.6 µM (active) in [16]; 43.5 µM (active) and inactive in test [4]; 9.82 µM (active) and 9.77 µM (active) in test [5]. Further, the Potency in [6] was 56.9 µM (active) and 45 µM (active); in test [7], 40.3 µM (active) and 31.8 µM (active); in [19], 27.4 µM (active) and 30.6 µM (active); in test [8], 49.2 µM (active) and 43.6 µM (active); in test [9] it was 9.82 µM (active) and 15.5 µM (active); in [12], 43.9 µM (active) and 43.6 µM (active). Besides, the Potency in [13] is 15.6 µM (active) and 17.4 µM (active). Moreover, the Potency result in [15], in test [17] and in [10] was “inactive” in each case. Moreover, the activity change, positive = activation in [18] (at 92.4 µM (top of the series)) is -73.5% (inactive) and -62.7% (inactive).
Consider `CC(C)(C)c1ccccc1`, for which the Potency result in test [2], in [14], in [15], in test [3], in test [16] and in test [17] was “inactive” throughout. In addition, the Potency result in [4], in test [5], in [6], in test [20], in [7] and in test [19] was “inactive” throughout. The Potency entry in [8], in [9], in test [11], in test [12] and in [13] was “inactive” throughout. The activity change, positive = activation in test [18] (at 92.4 µM (top of the series)) was 0.862% (inactive).
